# Hits are enriched below; roughly 4.1% of the tested compounds scored in any of these assays.
# KLF5 inhibitor = kruppel-like factor 5 inhibition; DLD-1 KLF5 promoter-luciferase reporter, luminescence; AID 1700; hit rate 0.23% among 290,000; inhibition, % at 5 µM;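 active means inhibition above a per-plate limit of that plate's mean compound inhibition plus 3 SD, cut at about 60% in these data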;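 further: 0% = DMSO wells and 100% = LY294002 at 200 µM; higher means less KLF5 promoter-driven luciferase light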
# aSyn UTR inh = MLPCN primary screen, SNCA 5' untranslated region; alpha-synuclein 5'UTR reporter, inhibitor activity; AID 1813; inhibition, % (tested at 7.5 µM); hit rate 0.82% among 300,000; in the data active means inhibition above about 60%;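 further: H4 neuroglioblastoma cells stably carrying SNCA 5'UTR luciferase fusion; 0% = DMSO wells and 100% = positive control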
# Jurkat NFkB inh = lowers PMA/ionomycin-induced NF-kB signal in Jurkat cells. PMA/ionomycin-induced NF-kB luciferase reporter, luminescence. inhibition, % at 4 µM. hit rate 0.53% among 330,000; in the data active means inhibition above about 50%
# Mdm2 MdmX PPI = human Mdm2/MdmX binding inhibition; O15151+Q00987; SaOS-2 split-luciferase Mdm2/MdmX complementation, luminescence; inhibition, % at 8 µM; hit rate 3% among 330,000;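 active means inhibition of at least 50% at 8 µM in the primary screen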
# Gli-Sufu antag = antagonists of Gli-Sufu signaling. Sufu-KO-LIGHT fibroblasts, Gli luciferase reporter luminescence. inhibition, % at 5 µM. hit rate 0.74% among 340,000. AID 588413;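 active means inhibition above about 55%, limit read from the data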;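 further: 0% = DMSO-treated cells and 100% = wells with medium but no cells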
# 697 NFkB inh = inhibitors of the PMA/ionomycin-induced NF-kB reporter in 697 B cells | 697 B-cell NF-kB luciferase reporter, 16 h | AID 435022 | hit rate 0.33% among 330,000 | inhibition, % at 4 µM; in the data active means inhibition above about 35%
# Mdm2-MdmX conf = confirmation of human Mdm2/MdmX interaction inhibitors; AID 489028; inhibition, % at 8 µM; shares compounds with Mdm2 MdmX PPI; hit rate 55% among 10,000; Mdm2-MdmX binding, luminescent assay; in the data active means inhibition above about 40%
# FLuc counter = inhibits full-length luciferase, flagging false Mdm2/MdmX hits; shares compounds with Mdm2 MdmX PPI; SaOS-2 full-length luciferase counterscreen, luminescence; inhibition, % at 8 µM; hit rate 77% among 6,200;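 active means mean inhibition at 8 µM reaching about 37%, which flags the compound as non-specific, limit read from the data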;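 further: p53-null SaOS-2 cells with luciferase driven by a doxycycline-inducible promoter; compound on cells about two nights before reading with doxycycline added after day one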
# The depositor's hits bear a star; . = no result shown.
SMILES,KLF5 inhibitor,aSyn UTR inh,Jurkat NFkB inh,Mdm2 MdmX PPI,Gli-Sufu antag,697 NFkB inh,Mdm2-MdmX conf,others
COc1ccc(C(=O)N/N=C/c2ccc(OC)c(COc3c(F)c(F)cc(F)c3F)c2)cc1,20,.,3,22,8,-4,.,
O=C(N/N=C/c1ccccc1OCC(=O)N1CCCC1)C(=O)Nc1ccccc1F,-26,-10,8,28,-15,-19,.,
Cc1cc(C)c2c(CN3CCN(Cc4ccccc4)CC3)cc(=O)oc2c1C,-12,5,15,-16,35,5,.,
O=C(CN1C(=O)/C(=C\c2cccc(Br)c2)Oc2ccccc21)NCCCN1CCOCC1,-4,-44,-14,63*,-2,5,11,
CC1=CC(C)(C)n2c(O)c(C3=NC(=S)NC3=O)c3cc(OC(=O)c4cccc5ccccc45)cc1c32,-9,34,4,77*,16,-8,14,
CCOc1ccc(Oc2ccc(NS(=O)(=O)c3cc(C(=O)O)ccc3Cl)cc2)cc1,.,.,-6,14,0,12,.,
COc1ccc(-c2ccc(=O)n(CC(=O)Nc3cccc(O)c3)n2)cc1OC,-13,30,-1,55*,-2,-18,55*,FLuc counter=108*
CCCOc1ccc(OCCn2nc(C(=O)O)c3ccccc3c2=O)cc1,2,-13,-5,9,-4,-18,.,
O=C(NCC(=O)N1CCN(S(=O)(=O)c2ccccc2C(F)(F)F)CC1)c1sc2ccccc2c1Cl,.,-5,6,57*,2,0,33,
O=[N+]([O-])c1ccc(SNc2ccccc2)c([N+](=O)[O-])c1,.,.,.,.,-6,.,.,
O=C(CNC(=O)c1ccc(S(=O)(=O)N2CCCC2)cc1)N/N=C/c1ccccc1Cl,-30,28,-11,-7,14,-3,.,
NC(=O)c1nsc(C(=O)N(c2ccccc2F)C(C(=O)NCc2ccc(F)cc2)c2ccc(O)cc2)c1N (stereo not given),-12,22,38,65*,25,35,63*,FLuc counter=81*
CC(C)C(=O)Nc1ccc(NC(=O)c2ccc(COc3ccccc3)cc2)cc1,-24,-1,-11,72*,14,-20,23,FLuc counter=90*
Cc1ccc(C)c(NC(=O)Cn2nnc(-c3ccc(N4CCOCC4)cc3)n2)c1,7,-23,-30,83*,-26,-8,38,FLuc counter=83*
Cc1cnc(NC(=O)/C=C/c2ccc(Br)o2)s1,-65,-106,-66,75*,-24,-62,0,
COc1ccc(CN2CCN(CC(O)Cn3c4ccccc4c4ccccc43)CC2)cc1 (stereo not given),-21,8,-7,66*,18,-9,35,FLuc counter=79*
CCCCn1c(=O)[nH]c(=O)c2c(C(=O)OCC)cc(-c3ccc(OC(F)F)cc3)nc21,-11,22,-17,57*,13,3,32,
CCn1c(SCC(=O)Nc2nc3ccc(OC)cc3s2)nc2c1c(=O)n(C)c(=O)n2C,-9,16,3,22,17,-7,.,
CCCCC(=O)Nc1sc2c(c1C#N)CC(C)(C)OC2,-17,-29,-90,-88,-75,-133,.,
CCn1cc([N+](=O)[O-])c(C(=O)N2N=C(c3ccc(Cl)c(Cl)c3)CC2c2ccccc2O)n1 (stereo not given),-8,-6,-2,71*,1,-11,42*,FLuc counter=71*
CS(=O)(=O)N(CC(=O)O)Cc1cccc(CN(CC(=O)O)S(C)(=O)=O)c1,-23,-20,6,-10,16,7,.,
O=C(NCc1ccc2c(c1)OCO2)c1ccc(COc2cc(Cl)ccc2Cl)o1,-25,23,2,21,-3,16,.,
Cc1cnc(C(=O)NNC(=O)c2ccc(Br)cc2)cn1,.,25,11,61*,-10,-9,35,FLuc counter=69*
c1ccc(-c2nnc(-c3ccccn3)nn2)nc1,.,-122,-75,-37,-104,-108,.,
Cc1ccc(S(=O)(=O)N2CCN(c3ccc(N4CCOCC4)nn3)CC2)cc1[N+](=O)[O-],.,18,2,-17,5,8,.,
SMILES,KLF5 inhibitor,aSyn UTR inh,Jurkat NFkB inh,Mdm2 MdmX PPI,Gli-Sufu antag,697 NFkB inh,Mdm2-MdmX conf,others
COc1ccc(C(=O)Nc2nc3cc(OC)c(OC)cc3c(=O)[nH]2)cc1,-11,.,0,71*,6,11,-10,
COc1ccccc1NS(=O)(=O)c1cc(NC(=O)c2ccccc2C)ccc1N1CCOCC1,.,.,.,.,5,.,.,
O=C(NCc1ccccc1)c1ccc(CN2CCC(Cc3ccccc3)CC2)cc1,-22,-5,-6,54*,2,-10,28,
O=C1C[C@H](NC(=O)OCc2ccccc2)CO1,.,.,1,-4,-1,7,.,
Cc1nc2ccccn2c1-c1csc(NCc2ccco2)n1,-15,-20,11,21,24,-29,.,
Cc1ccc(S(=O)(=O)c2nnn3c2nc(NC2CCN(Cc4ccccc4)CC2)c2ccccc23)cc1C,4,0,9,64*,36,-34,39,FLuc counter=52*
COc1cc(/C=C(/C#N)c2nc3ccccc3[nH]2)ccc1OCC(=O)Nc1ccccc1C(C)C,2,103*,30,100*,-1,7,79*,FLuc counter=52*
Cc1ccc(CC(=O)NC2CCSC2=O)cc1 (stereo not given),-6,-28,-15,15,-4,4,.,
CNC(=O)c1c(O)c2cccc3c2n(c1=O)CCC3,-5,-13,-28,75*,-17,-30,84*,FLuc counter=47*
CCN(CC)Cc1cc2[nH]c3c4ccc(Cl)cc4ncc3c2cc1OC,-8,11,32,54*,4,5,24,
CCOC(=O)C1=C(C)N=c2s/c(=C\c3ccc(O)c([N+](=O)[O-])c3)c(=O)n2C1c1ccccc1OC (stereo not given),-3,5,4,13,-9,3,.,
N#CC1=C(c2ccccc2)/C(=C/c2ccccc2)OC1=O,-2,20,19,100*,-18,6,75*,FLuc counter=49*
CC(=O)c1sc(NC(=O)C(C)Oc2ccc3c(C)cc(=O)oc3c2)nc1C (stereo not given),-17,1,1,5,-1,14,.,
CC#CC(=O)N1CCC(CO)(CCc2ccccc2)CC1,12,12,-15,11,1,-15,.,
O=C(O)c1ccccc1NC(=O)C1CCN(S(=O)(=O)c2cccc3nsnc23)CC1,-26,-23,13,18,-9,8,.,
Cc1ccc(NC(=O)COc2ccccc2CNC(C)(C)CC(C)(C)C)cc1,-54,-4,5,90*,-12,1,53*,FLuc counter=59*
O=C(Cc1sc(-c2ccccc2Cl)nc1-c1ccccc1)Nc1ccccc1,-12,-13,2,72*,20,8,25,
Cc1nn2c(NCc3ccccn3)c3c(nc2c1-c1ccccc1)CCC3,27,5,-2,53*,43,6,33,FLuc counter=7
CCCn1c2ccccc2c2nnc(SC(CC)C(=O)Nc3cc(C)on3)nc21 (stereo not given),8,22,-7,9,-23,-19,.,
CCCCn1nc(C(=O)N2CCN(S(=O)(=O)c3ccccc3)CC2)c2ccccc2c1=O,.,12,4,14,2,-11,.,
CCNC(=O)c1c(NC(=O)c2cc(-c3cc(C)ccc3O)n[nH]2)sc2c1CCCC2,-31,14,-11,45,9,15,.,
